Values joined by “and” are separate entries in the source; they are usually repeats but may differ in a detail not shown here. Equal entries are not always repeated. Records with an inconclusive call do not appear. Where a call stands in place of a potency, no number is given. Some structures have more than one record in an assay (separate samples or runs), and their calls can disagree. Active and inactive are the calls of the source. The call rests on the fitted dose curve.
Potency means the concentration at half of the fitted maximal effect.

The target of this assay is Peroxisome proliferator-activated receptor gamma (Homo sapiens) (UniProt P37231). Kind of assay: qHTS assay to identify small molecule antagonists of the peroxisome proliferator-activated receptor gamma (PPARg) signaling pathway (AID 743191). Further: nearly all actives have a fitted effect of over 30% in size. The conditions noted are these: HEK293H PPARg-UAS-bla, beta-lactamase ratio, antagonist, 17 h; series mostly up to 62.6 µM. From the text: U.S. Tox21 Program National Center for Advancing Translational Sciences [NCATS] NIH Chemical Genomics Center [NCGC] U.S. Environmental Protection Agency [EPA] National Institutes of Environmental Health Sciences [NIEHS] National Toxicology Program [NTP] U.S. Food and Drug Administration [FDA] Tox21 Assay Overview: The peroxisome proliferator-activated receptors (PPARs) are lipid-activated transcription factors of the nuclear receptor superfamily with three distinct subtypes namely PPAR alpha, PPAR delta (also called PPAR beta) and PPAR gamma (PPARg). All these subtypes heterodimerize with Retinoid X receptor (RXR) and these heterodimers regulate transcription of various genes. PPAR-gamma receptor (glitazone receptor) is involved in the regulation of glucose and lipid metabolism. To identify the compounds that inhibit PPAR-gamma signaling, GeneBLAzer PPAR gamma UAS-bla HEK293H cell line (Invitrogen, Carlsbad, CA, USA) containing a beta-lactamase reporter gene under control of an Upstream Activator Sequence (UAS) was used to screen the Tox21 compound library.
Chain of Peroxisome proliferator-activated receptor gamma (Homo sapiens) (P37231 whole entry, looked up): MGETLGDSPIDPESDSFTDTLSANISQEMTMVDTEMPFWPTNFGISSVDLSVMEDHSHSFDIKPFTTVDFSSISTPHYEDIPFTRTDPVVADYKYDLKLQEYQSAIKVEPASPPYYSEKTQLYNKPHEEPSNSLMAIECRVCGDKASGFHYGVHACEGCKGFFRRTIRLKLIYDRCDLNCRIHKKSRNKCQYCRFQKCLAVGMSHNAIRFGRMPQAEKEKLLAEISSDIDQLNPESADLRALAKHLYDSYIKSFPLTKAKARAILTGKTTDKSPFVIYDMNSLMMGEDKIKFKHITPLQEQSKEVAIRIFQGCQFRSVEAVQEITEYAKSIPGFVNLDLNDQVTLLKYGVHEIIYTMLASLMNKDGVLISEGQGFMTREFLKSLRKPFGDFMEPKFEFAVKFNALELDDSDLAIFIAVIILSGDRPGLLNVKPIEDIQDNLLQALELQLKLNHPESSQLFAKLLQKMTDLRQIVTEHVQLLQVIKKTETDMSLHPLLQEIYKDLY
Tox21 Assay Protocol Summary: PPARg-bla cells were dispensed at 3000 cells/6uL/well in 1536-well black wall/clear bottom plates using a Multidrop Combi (Thermo Fisher Scientific, Waltham, MA) dispenser. After the assay plates were incubated at 37C and 5% CO2 for 5 h, 23 nL of compounds dissolved in DMSO, positive controls or DMSO only was transferred to the assay plate by a Pintool station (Kalypsys, San Diego, CA). The assay plates were incubated at 37C for 17 h. After 1 uL of LiveBLAzerTM B/G FRET substrate was added using a Bioraptr Flying Reagent Dispenser (FRD) workstation (Beckman Coulter, Indianapolis, IN, USA), the plates were incubated at room temperature for 1 h, and fluorescence intensity was measured by an Envision plate reader (PerkinElmer, Shelton, CT).
For `COCC(=O)N(c1c(C)cccc1C)C(C)C(=O)OC` (stereo unspecified), the Potency entry is “inactive”.

On to `O=P1(N(CCCl)CCCl)NCCCO1` (stereo unspecified), for which the Potency result was “inactive”.

Regarding `Cc1cc(Cl)ccc1N`, the Potency entry was “inactive”.

With `O=c1nc(O)n(Cl)c(=O)n1Cl`, the Potency entry is “inactive”.

In the case of `CCC(=O)C(CC(C)N(C)C)(c1ccccc1)c1ccccc1` (stereo unspecified), the Potency result is “inactive”.

For the molecule `Nc1ccc(-c2ccc(N)c(Cl)c2)cc1Cl`, the Potency result is “inactive and 49 µM (active)”.

As for `Oc1ccccc1-c1ccccc1`, the Potency entry was “inactive”.

With `Nc1ccc(Cl)cc1`, the Potency was 0.0871 µM (active).

Consider `CCCCCCCCCCn1cc[n+](C)c1`, for which the Potency result was “inactive”.

Regarding `C1CCC(NC2CCCCC2)CC1`, the Potency entry was “inactive”.

Take `CCNc1nc(Cl)nc(NCC)n1`: the Potency result was “inactive”.

As for `CCCCCCCCCCCCCCCCn1cc[n+](C)c1`, the Potency entry is “inactive”.

Take `Cc1cc(Cl)ccc1OCC(=O)O`: the Potency entry is “inactive”.

Take `O=C(O)CC(O)(CC(=O)O)C(=O)O`: the Potency result was “inactive”.

As to `CNC`, the Potency result is “inactive”.

On to `O=C(O)CCl`, for which the Potency entry is “inactive”.

In the case of `Nc1ccccc1`, the Potency entry is “inactive”.

`OCCOc1ccccc1`: the Potency entry is “inactive”.

In the case of `COc1ccccc1N`, the Potency result was “inactive”.

In the case of `O=[N+]([O-])c1ccccc1O`, the Potency entry is “inactive”.

For the molecule `Nc1ccc(-c2ccc(N)cc2)cc1`, the Potency entry is “inactive”.

Consider `C=CCOC(Cn1ccnc1)c1ccc(Cl)cc1Cl` (stereo unspecified), for which the Potency result was “inactive”.

As to `O=c1[nH]c(=O)n(Cl)c(=O)n1Cl`, the Potency entry was “inactive”.

For the molecule `CN(C)[C@@H]1C(=O)C(C(N)=O)=C(O)[C@@]2(O)C(=O)C3=C(O)c4c(O)cccc4[C@@](C)(O)[C@H]3[C@H](O)[C@@H]12`, the Potency result was “inactive”.

In the case of `O=C(O)C(Cl)(Cl)Cl`, the Potency entry was “inactive”.

With `CCn1cc[n+](C)c1C`, the Potency entry was “inactive”.

In the case of `O=C(O)C(Cl)Cl`, the Potency result was “inactive”.

Regarding `Cc1cc(-c2ccc(N)c(C)c2)ccc1N`, the Potency result was “inactive”.

On to `CC[n+]1ccccc1`, for which the Potency entry is “inactive”.

Regarding `CC(Cl)(Cl)C(=O)O`, the Potency entry is “inactive”.

Turning to `CCCn1cc[n+](C)c1`, the Potency result was “inactive”.

For the origin of these results see PubChem BioAssay (Tox21).
